The values below come from PubChem BioAssay.

Active and inactive are the calls of the source. The rule behind the calls is not given here.

Chain of Pantothenate synthetase (Mycobacterium tuberculosis (strain ATCC 25618 / H37Rv)) (P9WIL5 whole entry, looked up): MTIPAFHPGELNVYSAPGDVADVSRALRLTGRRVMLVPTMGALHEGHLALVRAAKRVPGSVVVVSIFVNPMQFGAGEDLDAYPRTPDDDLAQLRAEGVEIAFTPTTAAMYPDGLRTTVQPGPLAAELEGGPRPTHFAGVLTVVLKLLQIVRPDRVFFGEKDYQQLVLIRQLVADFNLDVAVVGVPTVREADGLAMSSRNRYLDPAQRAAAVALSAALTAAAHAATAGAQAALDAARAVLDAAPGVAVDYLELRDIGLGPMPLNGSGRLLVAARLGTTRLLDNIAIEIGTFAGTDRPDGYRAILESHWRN

The experiment has as its target Pantothenate synthetase (Mycobacterium tuberculosis (strain ATCC 25618 / H37Rv)) (UniProt P9WIL5). Kind of experiment: Recombinant Mtb pantothenate synthetase (PanC) inhibitors, coupled enzyme, confirmatory (AID 375).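 Note: 0% = full reaction with vehicle and 100% = no enzyme background.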 The settings on record: coupled enzyme assay; at 10 µM, active compounds read high.
Usually inhibition stands for the change of the read-out against control, counted positive when it falls. For the compound `COc1ccc(OC)c(C2=NOC(C(=O)Nc3cc(C)nn3-c3ccccc3)C2)c1` (stereo unspecified), the inhibition is 0% (inactive). Turning to `O=C(Nc1cccnc1)Nc1ccc2c(c1)OCO2`, the inhibition was 0% (inactive).

As for `COc1ccc(-c2ccc(CCC(=O)O)n2NC(=O)c2cccs2)cc1`, the inhibition was 0% (inactive). The same measure for `c1coc(-c2nnc(-c3cccs3)o2)c1`: 16% (inactive); for `COC(=O)c1ccccc1NC(=O)CSc1nc2c(c(=O)n(C)c(=O)n2C)n1C`: 3% (inactive). For `Cc1cc(Cl)cc2c1NC(=O)[C@]21[C@@H]2C(=O)N(Cc3ccccc3)C(=O)[C@@H]2[C@@H]2CCCN21`, the inhibition is 6% (inactive). The same measure for `O=C(O)C1CCCN1S(=O)(=O)c1ccc2ccccc2c1` (stereo unspecified): 3% (inactive). Regarding `CC1Cc2ccccc2N1NC(=O)c1ccc(Cl)c(S(N)(=O)=O)c1` (stereo unspecified), the inhibition was 0% (inactive). Regarding `CCC(C(=O)N1CCc2cc(OC)c(OC)cc2C1)c1ccccc1` (stereo unspecified), the inhibition is 0% (inactive).

Take `CCOC(=O)c1cccc(NC(=O)CSc2nnc(-c3ccoc3C)n2CCOC)c1`: the inhibition is 1% (inactive). Take `CCOc1ccc(-n2c(C)nc3c(cnn3-c3ccc(Cl)cc3)c2=O)cc1`: the inhibition was 4% (inactive). `O=C(Nc1ccc(F)cc1)NC1CCN(Cc2nnnn2Cc2ccco2)CC1`: the inhibition was 0% (inactive). In the case of `O=C(Nc1ccc(N2CCCC2)cc1)c1cccc(F)c1`, the inhibition was 4% (inactive).

On to `CC(=O)OCC(=O)[C@H]1CC[C@H]2[C@@H]3CCC4=CC(=O)CC[C@]4(C)[C@H]3CC[C@]12C`, for which the inhibition was 1% (inactive). As to `O=C(c1ccc2c(c1)OCCO2)C1CCN(C(=O)c2ccc(F)cc2)CC1`, the inhibition was 0% (inactive). In the case of `N#Cc1nc(-c2cccs2)oc1NCc1ccc(Cl)cc1` it was 0% (inactive).
